Screening results (PubChem)
In the library only some 0.63% were active in any assay of this set; here they are far more common.
HIF act: HIF pathway transcriptional activation. U2OS HRE-luciferase reporter, luminescence; normalized: DMSO 0%, desferrioxamine 100%. activation, % at 7.5 µM (by protocol). 300,000 compounds, 0.32% hits. AID 1910;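 active = mean activation of at least 10% of the iron chelator positive control signal, with at least half of replicates also reaching 10%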
NTR1 agonist: agonists of human neurotensin receptor NTR1; P30989; NTR1-U2OS beta-arrestin-GFP spot imaging, agonist mode; activation, % at 20 µM; 330,000 compounds, 0.17% hits;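 active = activation at or above 40% of the spot to cytoplasm intensity ratio, with at least 20 cells analyzed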;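 also: 0% = DMSO without peptide and 100% = 100 nM NTR1 peptide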
Target sequence (P30989 whole entry, looked up): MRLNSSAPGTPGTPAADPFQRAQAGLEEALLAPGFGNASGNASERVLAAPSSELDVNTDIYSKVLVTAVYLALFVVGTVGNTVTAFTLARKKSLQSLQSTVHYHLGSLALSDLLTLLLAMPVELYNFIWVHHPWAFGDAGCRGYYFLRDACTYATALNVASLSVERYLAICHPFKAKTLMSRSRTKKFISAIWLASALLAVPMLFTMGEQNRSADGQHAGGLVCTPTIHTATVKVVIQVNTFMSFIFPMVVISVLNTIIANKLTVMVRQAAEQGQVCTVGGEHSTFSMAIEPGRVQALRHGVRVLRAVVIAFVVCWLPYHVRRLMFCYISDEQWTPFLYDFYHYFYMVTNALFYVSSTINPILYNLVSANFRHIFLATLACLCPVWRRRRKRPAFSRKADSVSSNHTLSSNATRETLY
Platelet DG rel: modulates dense granule release in human platelets. inhibition, %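 (compounds screened at 7.5 µM in platelet-rich plasma)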. human platelet-rich plasma, SFLLRN dense granule ATP release, luminescence. AID 1663. 300,000 compounds, 0.22% hits;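 active = mean replicate score, as percent of positive control, at or above 50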
The depositor's hits bear a star; x = no result shown.

SMILES	HIF act	NTR1 agonist	Platelet DG rel
NC(=O)CC(NC(=O)Cc1ccc(Cl)cc1)c1ccc(NC2CCCC2)c([N+](=O)[O-])c1 (stereo not given)	0	5	4
Cc1ccc(-n2c(Cc3ccccc3)n[nH]c2=S)cc1	0	4	2
CCCn1cc(NC(=O)c2cc(-c3ccccc3)on2)cn1	10*	1	-16
O=C(Nc1ccccc1C(=O)N1CCCC1)C1CCN(c2ncccn2)CC1	0	1	-9
CC(=O)Oc1ccc(Oc2ccc(-c3noc(C)n3)cc2)cc1	2	0	5
Cc1nnc(SCC(=O)Nc2ccccc2)n(N)c1=O	0	-1	21
CCOc1ccc(C(=O)NC(=S)Nc2ccc(NC(=O)c3ccco3)cc2)cc1[N+](=O)[O-]	0	0	-4
COc1ccc(C(=O)/C=C/c2cn(CN3CCN(C)CC3)c3ccccc23)cc1	x	21	x
Nc1ccc(C(=O)Nc2ccc3nc(-c4ccncc4)[nH]c3c2)cc1	256*	-1	8
O=[N+]([O-])c1ccc(Cl)c(-c2ccc(/C=N/c3c(-c4ccco4)nc4ccccn34)o2)c1	0	6	5
O=C1CN(c2ccccc2)C(=S)N1c1ccccc1	1	0	-2
O=C(O)Cn1cc(/C=c2/sc3nc4ccccc4n3c2=O)c2ccccc21	2	0	10
COc1cc(N=Nc2ccc3ccccc3c2)ccc1O	2	3	1
O=C(NC(=S)N1CCCC1)c1ccc(Cl)cc1	-1	1	0
CCCCCCCNc1cccc(C)c1	0	0	-19
O=C(Nc1nc2ccccc2[nH]1)c1ccccc1F	-2	2	87*
CC(C)COC(=O)N1CC(O)CC1C(=O)Nc1ccc2c(c1)OCO2 (stereo not given)	x	2	x
CCOC(=O)C1=C(C)NC(C)=C(C(=O)OCC)C1c1ccccc1/C=C/C(=O)OC(C)(C)C	0	47*	9
COc1cc2c(cc1OC)C(c1ccc(-c3ccccc3Cl)o1)=NCC2	x	58*	5
CC(=O)c1[nH]c(C)c(C(=O)N2CCCC(Nc3ccc(C(C)C)cc3)C2)c1C (stereo not given)	-9	1	-1
Cc1cc2c(cc1C)CSC(c1ccc3ccccc3c1O)SC2	-1	10	4
Cc1[nH]cnc1C(=O)N/N=C/c1c(Cl)cccc1Cl	3	2	72*
Cc1ccsc1C(=O)Nc1nc2ccccc2[nH]1	-2	1	100*
CCCCNc1c(-c2cccc(-c3ccc(OC)cc3)c2)nc2ccc(C)cn12	4	36	-2
COc1cccc(/C=N/Nc2snc(SC)c2C#N)c1	x	6	x
SMILES	HIF act	NTR1 agonist	Platelet DG rel
COc1cccc(CN2CCN(Cc3cccc(Oc4ccccc4)c3)CC2)c1OC	-1	3	0
CCCOc1ccc(N2C(=O)C3C(C(C)C)NC4(C(=O)c5ccccc5C4=O)C3C2=O)cc1 (stereo not given)	-1	-1	-5
COc1cccc(N=CC2=C(O)CCCC2=O)c1	1	0	3
COc1ccc(Cc2nc3ccc(C(=O)NC(C)C)cc3o2)cc1	4	x	-8
O=C(COC(=O)c1cnc(Cl)c(Cl)c1)Nc1cccc(S(=O)(=O)N2CCOCC2)c1	x	14	x
CC(Sc1nnc(COc2ccc([N+](=O)[O-])cc2)n1C)C(=O)O (stereo not given)	93*	1	1
CC(C)c1c(C(=O)N/N=C/c2ccc3c(c2)OCO3)nnn1-c1nonc1N	0	4	7
Oc1ccc(/C=N/NC(=S)N/N=C/c2ccc(O)cc2)cc1	2	3	115*
COc1ccc(NC(=O)C2CCCN(S(=O)(=O)c3c(C)n[nH]c3C)C2)cc1 (stereo not given)	-1	-3	2
O=C(Nc1ccc(OCc2ccccc2)cc1)c1ccccc1	1	0	12
O=C(CNc1cccc([N+](=O)[O-])c1)NC(=O)NC1CCCCC1	x	0	x
CCN(CC)c1ccc(/C=N/NC(=O)c2nnn(-c3nonc3N)c2C(C)C)c(O)c1	89*	10	-4
Cn1cccc1-c1cc(C(=O)N/N=C/c2cc(Br)ccc2O)[nH]n1	10*	2	8
COC(=O)c1ccc(NC(=O)CSc2nnc(-c3cccnc3)o2)cc1	-15	-1	-10
Cc1cnc(C(=O)OCC(=O)Nc2cc(S(=O)(=O)N3CCOCC3)ccc2Cl)cn1	x	-1	x
CC(=O)c1ccc(NC(=O)c2ccc(C)c(S(=O)(=O)N3CCOCC3)c2)cc1	0	2	-5
COc1ccc(C(=O)/C=C2/C(=O)Nc3ccccc32)cc1	1	28	12
CC(C)c1ccc(NC(=O)COC(=O)C2CC3C=CC2C3)cc1 (stereo not given)	x	1	x
CS(=O)(=O)c1ncc(Cl)c(C(=O)Nc2ccc3ccccc3c2)n1	-3	x	79*
